Experimental data from PubChem BioAssay (Tox21).
Records with an inconclusive call do not appear. Activity calls are given as the source filed them. Unless noted, the call rests on the fitted dose curve.

What was measured:
[1] = qHTS assay to identify small molecule agonists of the estrogen receptor beta (ER-beta) signaling pathway - cell viability counter screen (AID 1259380; active means well fitted curve in the direction sought with a large enough effect in the repeat runs; an effect the other way counts as inactive or inconclusive; further: nearly all actives have a fitted effect of over 30% in size; further: potency means the concentration at half of the fitted maximal effect)
Procedure, shortened: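 Viability of ER-beta-UAS-bla HEK293T cells was determined by CellTiter-Glo luminescence following 16 hr treatment with test compounds at 37C.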

[2] = target: Androgen receptor (Homo sapiens) (UniProt P10275); experiment: qHTS assay to identify small molecule agonists of the androgen receptor (AR) signaling pathway in the presence of an antagonist (AID 1259381); further: nearly all actives have a fitted effect of over 15% in size
Sequence of Androgen receptor (Homo sapiens) (P10275 whole entry, looked up): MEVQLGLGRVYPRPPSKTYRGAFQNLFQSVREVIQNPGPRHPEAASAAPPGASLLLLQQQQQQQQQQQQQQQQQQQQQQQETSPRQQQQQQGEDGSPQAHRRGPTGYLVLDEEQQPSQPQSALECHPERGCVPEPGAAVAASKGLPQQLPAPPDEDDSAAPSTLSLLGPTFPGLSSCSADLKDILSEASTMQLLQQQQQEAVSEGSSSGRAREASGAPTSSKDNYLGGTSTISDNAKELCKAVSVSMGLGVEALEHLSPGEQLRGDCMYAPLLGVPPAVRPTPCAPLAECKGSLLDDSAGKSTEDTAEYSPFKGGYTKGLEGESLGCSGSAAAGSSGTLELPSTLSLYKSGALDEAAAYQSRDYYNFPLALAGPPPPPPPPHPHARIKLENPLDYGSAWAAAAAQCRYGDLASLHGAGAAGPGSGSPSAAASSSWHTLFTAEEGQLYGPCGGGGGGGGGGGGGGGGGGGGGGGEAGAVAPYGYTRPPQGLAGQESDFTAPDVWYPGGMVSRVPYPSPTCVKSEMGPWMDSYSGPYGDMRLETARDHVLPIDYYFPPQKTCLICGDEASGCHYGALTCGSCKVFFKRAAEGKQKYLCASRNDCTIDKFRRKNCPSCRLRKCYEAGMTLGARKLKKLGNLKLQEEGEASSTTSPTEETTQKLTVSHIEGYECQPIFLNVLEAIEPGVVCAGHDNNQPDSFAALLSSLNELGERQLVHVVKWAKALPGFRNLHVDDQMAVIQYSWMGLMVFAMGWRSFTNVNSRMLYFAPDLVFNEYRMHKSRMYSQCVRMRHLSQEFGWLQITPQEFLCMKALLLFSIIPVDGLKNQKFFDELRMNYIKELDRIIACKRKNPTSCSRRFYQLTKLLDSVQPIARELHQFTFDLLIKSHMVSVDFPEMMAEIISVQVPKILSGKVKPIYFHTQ
Procedure, shortened: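 Here, 15-concentration compound series were pin-transferred onto MDA-kb2 MMTV-luciferase cells already dosed with nilutamide (3.0uM final). After 16hr at 37C, ONE-Glo was added and luminescence read 30min later at room temperature.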

[3] = qHTS assay to identify small molecule antagonists of the estrogen receptor beta (ER-beta) signaling pathway - cell viability counter screen (AID 1259382; active means well fitted curve in the direction sought with a large enough effect in the repeat runs; an effect the other way counts as inactive or inconclusive; further: nearly all actives have a fitted effect of over 55% in size; further: potency means the concentration at half of the fitted maximal effect;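 on activity change, negative = cytotoxicity: HEK293T cells carrying ER-beta-UAS-bla reporter stimulated with estradiol; series mostly up to about 92 µM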)
Procedure, shortened: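 Tox21 10K library tested in qHTS format on ER-beta-bla HEK293T cells stimulated with 1nM E2; 16 hr treatment at 37C. Same-well CellTiter-Glo luminescence served as the cell viability measure.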

[4] = target: Estrogen receptor (Homo sapiens) (UniProt P03372); experiment: qHTS assay to identify small molecule agonists of the estrogen receptor alpha (ER-alpha) signaling pathway in the presence of an antagonist (AID 1259383); further: top concentration of the series differs between compounds; nearly all actives have a fitted effect of over 15% in size
Sequence of Estrogen receptor (Homo sapiens) (P03372 whole entry, looked up): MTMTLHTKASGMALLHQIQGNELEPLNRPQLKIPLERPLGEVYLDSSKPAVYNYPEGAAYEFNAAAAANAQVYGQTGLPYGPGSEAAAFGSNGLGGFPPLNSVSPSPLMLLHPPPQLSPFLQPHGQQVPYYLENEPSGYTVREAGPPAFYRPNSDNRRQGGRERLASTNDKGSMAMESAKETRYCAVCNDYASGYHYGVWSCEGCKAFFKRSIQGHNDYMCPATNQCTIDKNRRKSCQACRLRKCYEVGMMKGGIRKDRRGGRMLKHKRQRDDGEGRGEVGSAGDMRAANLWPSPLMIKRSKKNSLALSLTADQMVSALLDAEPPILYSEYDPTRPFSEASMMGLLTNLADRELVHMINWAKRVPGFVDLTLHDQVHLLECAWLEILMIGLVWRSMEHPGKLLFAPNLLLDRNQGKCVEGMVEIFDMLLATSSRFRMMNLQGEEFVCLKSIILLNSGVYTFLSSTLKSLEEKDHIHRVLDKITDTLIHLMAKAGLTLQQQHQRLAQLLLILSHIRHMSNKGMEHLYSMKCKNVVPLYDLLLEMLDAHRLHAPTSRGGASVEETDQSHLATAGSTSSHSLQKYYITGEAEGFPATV
Procedure, shortened: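 In VM7Luc4E2 cells, 4,000 per well, compounds at 15 concentrations were co-incubated 22hr at 37C with 10.0nM final ICI-182,780. Luminescence from the stably transfected 4×ERE-luciferase reporter was recorded 30min after ONE-Glo addition.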

[5] = qHTS assay to identify small molecule agonists of the estrogen receptor alpha (ER-alpha) signaling pathway in the presence of an antagonist - cell viability counter screen (AID 1259386; active means well fitted curve in the direction sought with a large enough effect in the repeat runs; an effect the other way counts as inactive or inconclusive;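 further: cells exposed to compounds for 22 h at 37 °C before the viability read; nearly all actives have a fitted effect of over 30% in size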; further: potency means the concentration at half of the fitted maximal effect; on activity change, negative = cytotoxicity: series mostly up to about 92 µM)
Procedure, shortened: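 Fluorescent CellTiter-Fluor viability signal from VM7Luc4E2 cells, with the reagent added during the final hour of a 22hr compound exposure at 37C in the presence of 10.0nM ICI-182,780.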

[6] = qHTS assay to identify small molecule antagonists of the progesterone receptor (PR) signaling pathway - cell viability counter screen (AID 1346798; active means well fitted curve in the direction sought with a large enough effect in the repeat runs; an effect the other way counts as inactive or inconclusive; further: nearly all actives have a fitted effect of over 50% in size; further: potency means the concentration at half of the fitted maximal effect; on activity change, negative = cytotoxicity: series mostly up to about 92 µM)
Procedure, shortened: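 Following a 4 hr attachment, PR-UAS-bla HEK293T cells in charcoal-stripped FBS medium were exposed to compounds with R5020 for 16 hr; CellTiter-Glo was added and luminescence read after 30 min at room temperature.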

[7] = qHTS assay to identify small molecule agonists or antagonists of the thyroid stimulating hormone receptor (TSHR) signaling pathway - wild type cell line counter screen (AID 1259384)
Procedure, shortened: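 Wild-type Hek293 cells, 800/well, 18 h at 37C, then compound with Ro20-1724 for 30 min RT. cAMP by HTRF (cAMP-d2/anti-cAMP cryptate), 1 h RT, fluorescence read. 15 concentrations, triplicates.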

[8] = target: Thyrotropin receptor (Homo sapiens) (UniProt P16473); experiment: qHTS assay to identify small molecule antagonists of the thyroid stimulating hormone receptor (TSHR) signaling pathway (AID 1259385); further: nearly all actives have a fitted effect of over 20% in size; further: potency means the concentration at half of the fitted maximal effect
Sequence of Thyrotropin receptor (Homo sapiens) (P16473 whole entry, looked up): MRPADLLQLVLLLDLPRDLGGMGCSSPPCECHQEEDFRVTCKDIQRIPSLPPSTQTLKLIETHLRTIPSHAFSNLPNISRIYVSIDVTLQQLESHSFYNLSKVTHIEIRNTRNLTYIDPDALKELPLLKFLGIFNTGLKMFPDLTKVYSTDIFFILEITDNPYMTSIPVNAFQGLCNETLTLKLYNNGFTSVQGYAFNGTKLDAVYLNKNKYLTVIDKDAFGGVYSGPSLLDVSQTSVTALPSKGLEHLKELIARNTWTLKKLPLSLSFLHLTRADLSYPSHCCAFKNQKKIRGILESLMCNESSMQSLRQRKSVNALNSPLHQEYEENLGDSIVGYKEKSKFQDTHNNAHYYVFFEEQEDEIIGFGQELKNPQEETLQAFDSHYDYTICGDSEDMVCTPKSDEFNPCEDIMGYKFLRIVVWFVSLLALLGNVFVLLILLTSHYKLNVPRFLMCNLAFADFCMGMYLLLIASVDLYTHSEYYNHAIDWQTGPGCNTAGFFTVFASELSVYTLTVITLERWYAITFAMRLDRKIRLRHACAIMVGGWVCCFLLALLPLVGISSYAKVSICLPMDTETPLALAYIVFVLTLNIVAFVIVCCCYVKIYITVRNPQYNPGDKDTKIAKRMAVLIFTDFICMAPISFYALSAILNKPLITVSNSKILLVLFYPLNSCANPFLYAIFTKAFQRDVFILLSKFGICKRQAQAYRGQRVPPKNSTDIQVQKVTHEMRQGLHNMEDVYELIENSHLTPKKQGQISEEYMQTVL
Procedure, shortened: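 TSHR-HEK293 cells (800/well) plated 18 h, then compounds with Ro20-1724 and TSH at 1.5 ng/mL final, 30 min at room temperature. cAMP quantified by HTRF (cAMP-d2/anti-cAMP-cryptate, 1 h); 15 concentrations in triplicate.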

[9] = target: Progesterone receptor (Homo sapiens) (UniProt P06401); experiment: qHTS assay to identify small molecule agonists of the progesterone receptor (PR) signaling pathway (AID 1346784); further: nearly all actives have a fitted effect of over 30% in size
Sequence of Progesterone receptor (Homo sapiens) (P06401 whole entry, looked up): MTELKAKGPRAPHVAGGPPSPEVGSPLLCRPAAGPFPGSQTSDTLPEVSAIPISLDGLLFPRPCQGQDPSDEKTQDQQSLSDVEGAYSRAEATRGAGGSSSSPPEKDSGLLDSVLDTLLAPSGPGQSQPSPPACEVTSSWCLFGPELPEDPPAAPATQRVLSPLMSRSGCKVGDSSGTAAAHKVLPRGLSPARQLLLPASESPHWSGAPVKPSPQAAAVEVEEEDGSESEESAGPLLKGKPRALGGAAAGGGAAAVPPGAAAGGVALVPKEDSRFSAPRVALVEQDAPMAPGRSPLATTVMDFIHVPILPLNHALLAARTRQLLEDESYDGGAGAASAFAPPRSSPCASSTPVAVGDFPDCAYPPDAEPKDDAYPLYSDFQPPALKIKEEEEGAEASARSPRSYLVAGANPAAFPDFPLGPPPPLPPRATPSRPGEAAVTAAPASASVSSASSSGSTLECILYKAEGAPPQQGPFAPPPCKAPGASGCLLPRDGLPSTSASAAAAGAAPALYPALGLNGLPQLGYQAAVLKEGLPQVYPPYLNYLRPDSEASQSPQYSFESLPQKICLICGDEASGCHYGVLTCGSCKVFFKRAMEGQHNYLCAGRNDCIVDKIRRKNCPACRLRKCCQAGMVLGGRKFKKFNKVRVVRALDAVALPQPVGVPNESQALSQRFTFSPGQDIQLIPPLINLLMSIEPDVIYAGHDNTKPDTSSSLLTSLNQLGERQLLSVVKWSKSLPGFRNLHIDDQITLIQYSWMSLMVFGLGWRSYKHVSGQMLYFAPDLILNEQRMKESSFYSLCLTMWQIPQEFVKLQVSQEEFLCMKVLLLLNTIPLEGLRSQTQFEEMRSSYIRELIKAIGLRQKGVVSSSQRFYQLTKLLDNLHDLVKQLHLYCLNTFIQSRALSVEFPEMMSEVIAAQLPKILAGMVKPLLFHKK
Procedure, shortened: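 Compounds were tested for PR agonism in HEK 293T cells bearing a beta-lactamase gene under UAS control. Treatment lasted 16 hr at 37C; signal came from fluorescence of a FRET substrate.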

[10] = target: Progesterone receptor (Homo sapiens) (UniProt P06401); experiment: qHTS assay to identify small molecule antagonists of the progesterone receptor (PR) signaling pathway (AID 1346795; active means well fitted inhibition curve with a large enough effect in the signal ratio in the repeat runs, not every such curve was filed as active; the % refers to the signal ratio)
Procedure, shortened: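 In HEK293T cells bearing the PR-UAS-bla reporter, compound effects on promegestone-driven (1 nM) beta-lactamase expression are assessed after 16 hr using a fluorescent FRET substrate incubated 2 hr at room temperature.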
On the % scale 0 is the no-effect control and ±100 the full control effect.

Oc1ccc2c(c1)CCC2
inactive: Potency [1] | Potency [2] | Potency [3] | Potency [4] | Potency [5] | Potency [6]

Nc1cc([N+](=O)[O-])ccc1Cl
inactive: Potency [1] | Potency [2] | Potency [3] | Potency [7] | Potency [8] | Potency [5] | outcome [9] | Potency [6]

Clc1cccc(Cl)n1
inactive: Potency [1] | Potency [2] | Potency [3] | Potency [4] | Potency [5] | outcome [9] | Potency [6]

Cc1cccc2c1ccc1ccccc12
inactive: Potency [1] | Potency [2] | Potency [3] | Potency [4] | Potency [5] | outcome [9] | Potency [6]

CCc1c(C)cc(N)c(CC)c1N
inactive: Potency [1] | Potency [2] | Potency [3] | Potency [4] | Potency [7] | Potency [5] | outcome [9] | Potency [10] | Potency [6]

CCOc1nc(F)cc2nc(S(=O)(=O)Nc3c(Cl)cccc3C(=O)OC)nn12
inactive: Potency [1] | Potency [2] | Potency [3] | Potency [4] | Potency [7] | Potency [8] | outcome [9] | Potency [10] | Potency [6]

CCn1c2ccccc2c2ccccc21
inactive: Potency [1] | Potency [2] | Potency [3] | Potency [4] | Potency [7] | Potency [8] | outcome [9] | Potency [10] | Potency [6]

CC(CC(C)(C)C)CC(C)(C)CC(C)(C)C (stereo not given)
inactive: Potency [1] | Potency [2] | Potency [3] | Potency [7] | Potency [8] | Potency [5] | Potency [6]

Cc1ccc2n[nH]nc2c1
inactive: Potency [1] | Potency [3] | Potency [4] | Potency [7] | Potency [8] | Potency [5] | outcome [9] | Potency [10] | Potency [6]

CSc1ccc(O)cc1C
active: Potency [1] 61.1 µM | Potency [6] 61.1 µM
inactive: Potency [2] | Potency [4] | Potency [7] | Potency [8] | outcome [9]

NC(=O)C1CO1 (stereo not given)
inactive: Potency [1] | Potency [3] | Potency [4] | Potency [7] | Potency [8] | Potency [5] | outcome [9] | Potency [10]

O=C(O)CN(CCCN(CC(=O)O)CC(=O)O)CC(=O)O
inactive: activity change, negative = cytotoxicity [1] -20.5% [at 19 µM] | activation [2] 1.23% [at 19 µM] | activation [4] -0.204% [at 19 µM] | cAMP activity change [7] 0.161% [at 18.9 µM, hits give high values] | activity change, negative = inhibition [8] 1.63% [at 19 µM] | activity change, negative = cytotoxicity [5] -13.1% [at 19 µM] | activation [9] 8.3% [at 19 µM] | activity change, negative = inhibition [10] -17.6% [at 18.9 µM] | activity change, negative = cytotoxicity [6] -17.6% [at 18.9 µM]

O[Si](c1ccccc1)(c1ccccc1)c1ccccc1
active: Potency [1] 48.6 µM
inactive: Potency [2] | Potency [4] | Potency [7] | Potency [8] | Potency [5] | outcome [9]

Cc1cc(Br)ccc1NC(=O)CCl
active: Potency [1] 30.6 µM | Potency [3] 30.6 µM
inactive: Potency [4] | Potency [7] | Potency [8] | outcome [9]

Oc1ccc(C2(c3ccc(O)c(C4CCCCC4)c3)CCCCC2)cc1C1CCCCC1
inactive: Potency [4] | Potency [7]
active: Potency [1] 19.3 µM | Potency [3] 27.3 µM

CCN(CC)c1ccc2c(c1)Oc1cc(N(CC)CC)ccc1C21OC(=O)c2ccccc21
inactive: Potency [2] | Potency [4] | outcome [9] | Potency [10] | Potency [6]
active: Potency [1] 10.6 µM | Potency [5] 5.31 µM

CN1CC[C@H](c2c(O)cc(O)c3c(=O)cc(-c4ccccc4Cl)oc23)[C@H](O)C1
inactive: Potency [1] | Potency [2] | Potency [3] | Potency [5]

O=C1OC(O)C(C(Cl)Cl)=C1Cl (stereo not given)
active: Potency [1] 19.9 µM
inactive: Potency [3] | Potency [4] | Potency [7] | Potency [8] | Potency [5]

C=C[Si](C)(C)Cl
inactive: activity change, negative = cytotoxicity [1] 0.271% [at 8.39 µM] | activity change, negative = cytotoxicity [3] 6.43% [at 8.39 µM] | activation [4] -1.47% [at 8.39 µM] | cAMP activity change [7] -4.27% [at 8.39 µM, hits give high values] | activity change, negative = inhibition [8] 0.177% [at 8.39 µM] | activation [9] 0.63% [at 8.39 µM] | activity change, negative = inhibition [10] 4.87% [at 8.39 µM] | activity change, negative = cytotoxicity [6] -4.28% [at 8.39 µM]

CC/C=C(\C)C=O
inactive: Potency [1] | Potency [3] | Potency [4] | Potency [7] | Potency [8] | outcome [9] | Potency [10]

CCCCCCCCCCCCCCCCCCNC(=O)OC1CCN(C(=O)OC[C@H](COC(=O)N(Cc2cccc[n+]2CC)C(=O)c2ccccc2OC)OC)CC1
inactive: Potency [2] | Potency [4] | Potency [7]
active: Potency [1] 26.6 µM | Potency [8] 29.8 µM | Potency [5] 26.6 µM
